In PubChem BioAssay (NCATS):
Inconclusive results are not listed. A call without a number means that no potency is given here. Active and inactive are the calls of the source. Unless noted, the call rests on the fitted dose curve; in most records, active means well fitted curve in the direction sought with a large enough effect; inconclusive means small, poorly fitted or top-dose-only effect, or another doubt; inactive means no such curve, though single readings can be large; an effect the other way counts as inactive or inconclusive.

What was measured:
[1] = target: Ubiquitin carboxyl-terminal hydrolase 1 (Homo sapiens) (UniProt O94782); experiment: Inhibitors of USP1/UAF1: Pilot qHTS (AID 504865); further: nearly all actives have a fitted effect of over 35% in size; further: potency means the concentration at half of the fitted maximal effect
Outline: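 USP1/UAF1 complex (1nM) preincubated with compound 15 min at room temperature, then Ub-Rho substrate (150nM final) added. Fluorescence read kinetically at 480/540 nm, 6 reads every 60 seconds. Buffer: 50mM HEPES pH 7.8, 0.5mM EDTA, 0.1 mg/ml BSA, 1mM TCEP, 0.01% Tween-20.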

[2] = target: Galactokinase (Homo sapiens) (UniProt P51570); experiment: qHTS Validation Assay for Inhibitors of Human Galactokinase (GALK) (AID 493189)
Outline: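 GALK (5 nM) with 35 uM ATP and 100 uM galactose in HEPES pH8.0, MgCl2, NaCl, DTT, BSA; 1 h at room temperature. Residual ATP read by Kinase-Glo Plus luminescence after 10 min.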

[3] = Validation screen for small molecules that induce DNA re-replication in SW480 colon adenocarcinoma cells (AID 504364)
Outline: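 Image-based qHTS: compounds were incubated with SW480 cells for 48 hr, nuclei stained with Hoechst, and per-nucleus fluorescence intensity scanned to flag cells with excess DNA content.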

[4] = target: Peptidyl-prolyl cis-trans isomerase NIMA-interacting 1 (Homo sapiens) (UniProt Q13526); experiment: qHTS Validation Assay to Find Inhibitors of Pin1 (AID 504536; active means well fitted inhibition curve with a large enough effect in the polarisation, with a control signal flat, not every such curve was filed as active; the % refers to the polarisation)
Outline: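 Fluorescence polarization competition: compounds (titration) displace HiFluor-488-labeled Pin1-1b peptide from Pin1 (0.3 uM final) in pH 7.5 HEPES buffer with DTT, 10 min at room temperature; %Activity normalized to no-enzyme wells, curves fitted.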

[5] = target: Phosphoglycerate kinase, glycosomal (Trypanosoma brucei brucei) (UniProt P07378); experiment: qHTS Validation Assay to Find Inhibitors of Phosphoglycerate Kinase (AID 504547)
Outline: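 Compounds are pinned into the substrate/PGK mixture, and GAPDH (100nM final) is added to start the reaction by producing 1,3-BPG. After 60 minutes at room temperature, Kinase-Glo Plus is added and luminescence is measured 10 minutes later.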

[6] = target: phosphoglycerate mutase (Leishmania major) (UniProt Q4Q090); experiment: qHTS Validation Assay to Find Inhibitors of Phosphoglycerate Mutase (AID 504548); further: series mostly up to about 58 µM
Outline: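 Lm PGAM 1.25nM final; 100 mM TEA pH 7.6, 5 mM MgCl2, 0.01% Tween-20; 45 min RT; Kinase-GloPlus, 10 min; end-point luminescence. Enzyme-free wells as negative controls.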

[7] = qHTS for Inhibitors of Plasmodium falciparum (DD2) proliferation (AID 504314);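 further: parasite DNA measured by SYBR Green fluorescence after red cell lysis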
Outline: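 P. falciparum Dd2 is grown in erythrocytes with test compound for 72 h at 37C under 5% CO2. Growth is scored by SYBR Green I fluorescence after detergent lysis, relative to artemisinin (0.29 uM) and DMSO controls.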

[8] = qHTS for Inhibitors of Plasmodium falciparum (GB4) proliferation (AID 504315); further: nearly all actives have a fitted effect of over 50% in size
Source text: (§1) Plasmodium falciparum is a virulent malarial parasite that kills 1-2 million people worldwide each year. Malaria not only inflicts tremendous suffering and morbidity on the human population, but has dramatically influenced the course of civilization with profound sociological and economic implications (Shah, S. 2010). Transmitted by mosquitoes, the sporozoite form of the parasite enters the blood stream to infect hepatocytes, where they become merozoites that infect red blood cells (erythrocytes). Within erythrocytes, merozoites begin a […] cycle of growth and division, after which the parasite is released to infect new red blood cells. Gametocytes, which form within erythrocytes as well, circulate in the bloodstream and are ingested by the mosquito, thereby completing the life cycle (see CDC website). To profile malarial lines for differential chemical responses and to identify inhibitors of malarial growth, an assay that measures P. falciparum growth and replication within erythrocytes was employed. This assay uses a DNA binding fluorescent dye (SYBR Green) to detect parasite DNA following cell lysis. Because mature erythrocytes lack DNA, only Plasmodium-derived DNA is detected. The P. falciparum line cp250, derived from a malarial isolate from Cambodia, (Mu, J., et al. 2010) was added to the panel of lines, Dd2, HB3, 7G8 and GB4 in this study. […]

[9] = qHTS for Inhibitors of Plasmodium falciparum (7G8) proliferation (AID 504316); further: series mostly up to about 6.7 µM; nearly all actives have a fitted effect of over 65% in size
Outline: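 Parasite growth measured as SYBR Green DNA fluorescence (ex 485, em 535 nm) after overnight lysis following 72 h culture at 37 °C, 0.3% parasitemia, 2.5% hematocrit. Values normalized against DMSO and 0.29 uM artemisinin controls, with plate-stack correction.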

[10] = qHTS for Inhibitors of Plasmodium falciparum (CP250) proliferation (AID 504320)
Source text: as §1

Chain of Galactokinase (Homo sapiens) (P51570 whole entry, looked up): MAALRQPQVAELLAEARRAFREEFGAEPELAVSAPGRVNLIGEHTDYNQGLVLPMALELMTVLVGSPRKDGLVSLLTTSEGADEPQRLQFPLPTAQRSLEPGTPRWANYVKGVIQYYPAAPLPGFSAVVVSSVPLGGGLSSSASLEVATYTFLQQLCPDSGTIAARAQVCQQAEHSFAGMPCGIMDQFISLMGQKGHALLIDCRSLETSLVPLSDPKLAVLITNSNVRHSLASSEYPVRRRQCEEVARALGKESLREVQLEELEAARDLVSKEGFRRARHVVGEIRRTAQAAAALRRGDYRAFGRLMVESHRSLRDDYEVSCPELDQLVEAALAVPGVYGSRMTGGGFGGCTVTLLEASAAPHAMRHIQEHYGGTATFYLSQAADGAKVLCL
Chain of Ubiquitin carboxyl-terminal hydrolase 1 (Homo sapiens) (O94782 whole entry, looked up): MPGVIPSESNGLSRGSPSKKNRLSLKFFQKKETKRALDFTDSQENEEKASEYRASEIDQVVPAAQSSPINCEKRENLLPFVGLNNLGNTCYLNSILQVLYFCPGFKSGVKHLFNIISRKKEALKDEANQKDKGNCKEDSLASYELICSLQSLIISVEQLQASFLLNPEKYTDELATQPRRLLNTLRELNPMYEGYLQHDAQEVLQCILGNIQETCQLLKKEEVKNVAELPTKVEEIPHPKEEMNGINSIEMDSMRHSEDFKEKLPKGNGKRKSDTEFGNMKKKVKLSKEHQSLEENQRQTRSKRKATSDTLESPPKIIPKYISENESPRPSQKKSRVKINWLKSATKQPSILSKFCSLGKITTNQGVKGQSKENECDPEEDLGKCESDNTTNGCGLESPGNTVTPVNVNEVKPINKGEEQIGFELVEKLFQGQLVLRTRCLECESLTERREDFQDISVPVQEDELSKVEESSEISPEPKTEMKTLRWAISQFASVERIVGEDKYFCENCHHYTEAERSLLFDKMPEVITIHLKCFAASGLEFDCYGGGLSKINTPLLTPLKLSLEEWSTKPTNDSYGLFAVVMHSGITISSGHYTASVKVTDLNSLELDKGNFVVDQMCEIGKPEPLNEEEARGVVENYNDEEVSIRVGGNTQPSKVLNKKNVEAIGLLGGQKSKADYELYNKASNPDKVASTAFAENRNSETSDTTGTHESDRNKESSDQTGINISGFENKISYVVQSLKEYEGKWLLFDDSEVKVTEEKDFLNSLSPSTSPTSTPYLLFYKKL
Chain of phosphoglycerate mutase (Leishmania major) (Q4Q090 1-553): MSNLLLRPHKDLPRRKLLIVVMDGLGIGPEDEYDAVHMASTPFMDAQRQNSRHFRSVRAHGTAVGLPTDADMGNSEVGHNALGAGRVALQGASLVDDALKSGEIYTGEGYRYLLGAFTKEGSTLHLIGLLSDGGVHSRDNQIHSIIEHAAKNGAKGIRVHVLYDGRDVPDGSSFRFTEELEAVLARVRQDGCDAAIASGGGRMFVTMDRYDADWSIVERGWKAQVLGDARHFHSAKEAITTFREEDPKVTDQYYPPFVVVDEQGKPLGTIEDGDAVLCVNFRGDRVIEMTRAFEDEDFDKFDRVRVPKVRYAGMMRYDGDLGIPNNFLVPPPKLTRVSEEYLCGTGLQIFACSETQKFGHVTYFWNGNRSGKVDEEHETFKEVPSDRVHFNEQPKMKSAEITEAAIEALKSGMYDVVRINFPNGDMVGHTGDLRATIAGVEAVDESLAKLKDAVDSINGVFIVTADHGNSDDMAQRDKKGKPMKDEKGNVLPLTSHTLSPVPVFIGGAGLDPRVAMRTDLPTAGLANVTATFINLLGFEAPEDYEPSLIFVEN
Chain of Phosphoglycerate kinase, glycosomal (Trypanosoma brucei brucei) (P07378 whole entry, looked up): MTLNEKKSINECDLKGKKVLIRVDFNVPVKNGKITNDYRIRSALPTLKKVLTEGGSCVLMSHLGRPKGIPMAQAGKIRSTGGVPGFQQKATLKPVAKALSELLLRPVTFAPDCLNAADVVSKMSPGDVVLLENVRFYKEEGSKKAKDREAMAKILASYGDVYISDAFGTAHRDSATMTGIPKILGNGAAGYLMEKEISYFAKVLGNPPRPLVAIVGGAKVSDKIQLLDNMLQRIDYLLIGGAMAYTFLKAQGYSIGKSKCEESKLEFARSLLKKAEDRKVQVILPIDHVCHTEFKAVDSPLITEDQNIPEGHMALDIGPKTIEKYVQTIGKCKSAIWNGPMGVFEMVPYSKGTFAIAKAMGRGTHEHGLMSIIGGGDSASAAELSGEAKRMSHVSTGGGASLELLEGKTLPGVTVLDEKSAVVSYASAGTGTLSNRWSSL
Chain of Peptidyl-prolyl cis-trans isomerase NIMA-interacting 1 (Homo sapiens) (Q13526 whole entry, looked up): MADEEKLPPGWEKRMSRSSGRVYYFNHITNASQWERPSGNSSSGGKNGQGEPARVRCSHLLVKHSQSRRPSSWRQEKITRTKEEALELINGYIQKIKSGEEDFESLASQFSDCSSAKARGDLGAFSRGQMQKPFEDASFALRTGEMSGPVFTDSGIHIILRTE

Compound: CC(C)c1nc(N(C)S(C)(=O)=O)nc(-c2ccc(F)cc2)c1/C=C/C(O)CC(O)CC(=O)O (configuration not stated)
- Potency [1]: inactive

Compound: CC(C)c1ncc([N+](=O)[O-])n1C
- Potency [1]: inactive

Compound: O=C(O)[C@H]1CN(C/C=C/P(=O)(O)O)CCN1
- Potency [1]: inactive

Compound: S=C=Nc1ccc(N=C=S)cc1
- Potency [1]: inactive

Compound: CC(=O)c1ccc2c(c1)N(CCCN1CCN(CCO)CC1)c1ccccc1S2
- Potency [1]: inactive

Compound: C[C@H]1O[C@@H](O[C@H]2[C@@H](O)C[C@H](O[C@H]3[C@@H](O)C[C@H](O[C@H]4CC[C@@]5(C)[C@H](CC[C@@H]6[C@@H]5C[C@@H](O)[C@]5(C)[C@@H](C7=CC(=O)OC7)CC[C@]65O)C4)O[C@@H]3C)O[C@@H]2C)C[C@H](O)[C@@H]1O
- Potency [1]: inactive

Compound: CC1=CC(=O)NS(=O)(=O)O1
- Potency [1]: inactive

Compound: FC(F)(F)COCC(F)(F)F
- Potency [1]: inactive

Compound: CNC(=O)[C@H](Cc1c[nH]c2ccccc12)NC(=O)[C@@H](CC(=O)NO)CC(C)C
- Potency [1]: inactive

Compound: O=c1[nH]c(=O)n([C@H]2C[C@H](O)[C@@H](CO)O2)cc1/C=C/Br
- outcome [2]: inactive
- outcome [3]: inactive
- Potency [1]: inactive

Compound: O=C1[O][Bi][O]c2ccccc21
- Potency [1]: inactive

Compound: OB(O)O
- Potency [1]: inactive

Compound: CC(C)CCCC(C)NC(C)C (configuration not stated)
- Potency [1]: inactive

Compound: CCCOC(=O)c1ccccc1O
- Potency [1]: inactive

Compound: O=P(O)(O)CP(=O)(O)O
- Potency [1]: inactive

Compound: Nc1ncnc2c1ncn2[C@H]1CC[C@@H](CO)O1
- Potency [1]: inactive

Compound: COc1ccc(-c2noc(CC(=O)O)c2-c2ccc(OC)cc2)cc1
- Potency [1]: inactive

Compound: Cc1cccc(Nc2ncccc2C(=O)O)c1C
- Potency [1]: inactive

Compound: FC(F)(F)C(F)(F)C(F)(F)C(F)(F)C(F)(F)F
- Potency [1]: inactive

Compound: COc1cc(C)c(/C=C/C(C)=C/C=C/C(C)=C/C(=O)O)c(C)c1C
- Potency [1]: 50.1 µM (active)

Compound: NC(=O)[C@H]1O[C@@H](O)[C@H](O)[C@@H](O)[C@@H]1O
- Potency [1]: inactive

Compound: CC(C)=CCC/C(C)=C/CC/C(C)=C/CC/C=C(\C)CC/C=C(\C)CCC=C(C)C
- Potency [1]: inactive

Compound: Oc1ccc(/C=C/c2cc(O)cc(O)c2)cc1
- outcome [2]: inactive
- outcome [3]: inactive
- outcome [4]: inactive
- outcome [5]: inactive
- outcome [6]: inactive
- Potency [1]: inactive

Compound: O=S(=O)(O)CCCS(=O)(=O)O
- Potency [1]: inactive

Compound: O=C(NCCNCC(O)COc1ccc(O)cc1)N1CCOCC1 (configuration not stated)
- outcome [2]: inactive
- outcome [3]: inactive
- Potency [1]: inactive

Compound: Cc1c(O)c(=O)ccn1C
- outcome [7]: inactive
- outcome [8]: inactive
- outcome [9]: inactive
- outcome [10]: inactive

Compound: C[C@@](Cc1ccc(O)c(O)c1)(NN)C(=O)O
- outcome [2]: inactive
- outcome [3]: inactive
- Potency [1]: inactive

Compound: C[C@H](N)C(=O)N[C@@H](C)P(=O)(O)O
- Potency [1]: inactive

Compound: C/C(=C\C(=O)OCCCCCCCCC(=O)O)C[C@@H]1OC[C@H](C[C@@H]2O[C@H]2[C@@H](C)[C@H](C)O)[C@@H](O)[C@H]1O
- Potency [1]: inactive

Compound: CCSc1ccc2c(c1)N(CCCN1CCN(C)CC1)c1ccccc1S2
- Potency [1]: inactive

Compound: CC(C)[C@H](N)C(=O)OCC(CO)OCn1cnc2c(=O)[nH]c(N)nc21 (some centres not stated)
- Potency [1]: inactive

Compound: CCC(C)[C@@H](N)C(=O)O (some centres not stated)
- Potency [1]: inactive

Compound: O=C(O)Cc1nn(Cc2ccc(Br)cc2F)c(=O)c2ccccc12
- Potency [1]: inactive

Compound: Cc1cc(C)c(NC(=O)C[C@H](CC(=O)O)c2cccc3ccccc23)c(C(=O)N2CCC3(CCCC3)CC2)c1
- outcome [2]: inactive
- outcome [3]: inactive

Compound: CCCCCc1ccc(C)cc1O
- Potency [1]: 35.5 µM (active)

Compound: COc1cc(S(C)=O)ccc1-c1nc2ncccc2[nH]1 (configuration not stated)
- Potency [1]: inactive

Compound: CC(C)[C@@H](N)C(=O)O
- Potency [1]: inactive

Compound: CC(CC=O)CCCC(C)(C)O (configuration not stated)
- Potency [1]: inactive

Compound: c1ccc2c(c1)OCC(CN1CCCCC1)O2 (configuration not stated)
- Potency [1]: inactive

Compound: Cc1cc(-c2ccc(N=Nc3c(S(=O)(=O)O)cc4cc(S(=O)(=O)O)cc(N)c4c3O)c(C)c2)ccc1N=Nc1c(S(=O)(=O)O)cc2cc(S(=O)(=O)O)cc(N)c2c1O
- Potency [1]: 8.91 µM (active)

Compound: O=C(NNCNNC(=O)c1ccncc1)c1ccncc1
- Potency [1]: inactive

Compound: CCCOc1cc(N)ccc1C(=O)OCCN(CC)CC
- Potency [1]: inactive

Compound: CC(C)(CO)[C@@H](O)C(=O)NCCC(=O)NCCSSCCNC(=O)CCNC(=O)[C@H](O)C(C)(C)CO
- Potency [1]: inactive

Compound: CC/C=C\C/C=C\C/C=C\C/C=C\C/C=C\C/C=C\CCC(=O)O
- Potency [1]: 50.1 µM (active)

Compound: N=C(N)c1ccc(/C=C/c2ccc(C(=N)N)cc2O)cc1
- Potency [1]: inactive

Compound: COc1ccc(C(=O)CCC(=O)O)c2ccccc12
- Potency [1]: inactive

Compound: NCCO/C=C/[C@H](N)C(=O)O
- Potency [1]: inactive
